# Hits are enriched below; roughly 1.8% of the tested compounds scored in any of these assays.
# TrxR1 inh = blocks rat thioredoxin reductase 1; O89049; recombinant rTrxR1, NADPH fluorescence consumption, selenite substrate; Potency, µM (titrated, usually from 114 µM), without a hit: top-dose activity change, negative = inhibition, most hits filed as inhibitors; 390,000 compounds, 1% hits; AID 588453; note: nearly all actives have a fitted effect of over 65% in size
# Target sequence (O89049 whole entry, looked up): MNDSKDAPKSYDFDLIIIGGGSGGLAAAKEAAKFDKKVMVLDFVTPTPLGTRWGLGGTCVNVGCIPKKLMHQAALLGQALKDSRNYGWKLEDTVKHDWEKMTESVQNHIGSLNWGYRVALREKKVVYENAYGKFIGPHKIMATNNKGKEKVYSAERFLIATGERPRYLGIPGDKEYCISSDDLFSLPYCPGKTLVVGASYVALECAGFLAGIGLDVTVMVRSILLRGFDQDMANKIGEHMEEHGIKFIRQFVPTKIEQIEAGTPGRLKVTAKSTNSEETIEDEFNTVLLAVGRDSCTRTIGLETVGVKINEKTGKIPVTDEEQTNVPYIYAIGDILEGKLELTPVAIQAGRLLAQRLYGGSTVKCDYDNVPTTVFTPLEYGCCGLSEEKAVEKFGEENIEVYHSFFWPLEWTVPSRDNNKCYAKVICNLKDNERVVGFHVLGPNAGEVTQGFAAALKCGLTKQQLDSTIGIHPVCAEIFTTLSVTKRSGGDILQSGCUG
#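 Rat TrxR1 (90 nM in the dispensed reagent) was pre-reduced with 400 uM NADPH for 5 min at room temperature, then incubated with compound for 15 min. After 400 uM selenite was added, NADPH fluorescence (Ex 340/Em 450 nm) was followed for 8 min.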
# GCN5L2 inh = blocks human GCN5L2 histone acetyltransferase. Q92830. GCN5L2 HAT assay, ThioGlo1 CoA-SH fluorescence. Potency, µM (highest dose often 58.9 µM), inactives show at the highest dose activity change, negative = inhibition, hits mostly inhibitors. 390,000 compounds, 0.21% hits. AID 504327
#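 Enzyme at 20nM final was mixed with library compounds for 15 min at room temperature. Peptide H3(1-25) at 75uM, acetyl-CoA at 70uM and ThioGlo1 at 50uM were then added. Plates were read immediately and after 20 min (Ex340nm/Em540nm).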
# TrxR1 substrate = substrates of rat thioredoxin reductase 1; purified TrxR1 substrate turnover, NADPH consumption readout; Potency, µM (series often up to 114 µM), for inactives: at the highest dose activity change, negative = substrate turnover; O89049; 390,000 compounds, 0.01% hits; note: nearly all actives have a fitted effect of over 50% in size
#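 Rat TrxR1, dispensed at 90 nM, was prereduced with 400 uM NADPH (final) for 5 min at ~22 deg C, then incubated with compound 15 min before 400 uM selenite. A first-read NADPH fluorescence drop versus no-compound background flagged substrates.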
# VDR inh = vitamin D3 receptor (human) inhibition | P11473 | VDR-SRC2-3 peptide fluorescence polarization, 2 h | Potency, µM, inactives show max response, negative = inhibition, most hits filed as inhibitors | 400,000 compounds, 0.93% hits | AID 504847
#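 Signal is fluorescence polarization, reporting how far test compounds block the interaction of VDR with the SRC2-3 coregulator peptide after a 2 h room-temperature incubation.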
# * hit, by the source's call; ? = inconclusive; . = not tested or not shown; [ ] = another dose, or the depositor's remark. Calls come from the whole dose curve; as a rule, active = well fitted curve in the direction sought with a large enough effect; inconclusive = small, poorly fitted or top-dose-only effect, or another doubt; inactive = no such curve, though single readings can be large; an effect the other way counts as inactive or inconclusive. % is set by controls: 0 for no effect and ±100 for the full control effect; potency is the fitted concentration of half-maximal effect.
SMILES,TrxR1 inh,GCN5L2 inh,TrxR1 substrate,VDR inh
C=CCOc1ccccc1C(=O)/C=C1/C(=O)Nc2ccccc21,?,15%,-3%,22µM*
COc1cc2nc(N3CCCCC3)nc(NC3CCN(C)CC3)c2cc1OC,?,.,97%,.
Cc1nc([N+](=O)[O-])c(Br)n1CC(=O)c1cccc([N+](=O)[O-])c1,7.1µM*,-2%,-3%[57.1 µM],-18%
CC(=O)c1cc2ccc(O)cc2oc1=O,49%,-8%,544%,-13%
CN(C)C(=O)c1ccc(-c2nccc(Nc3ccc(F)cc3)n2)cc1,.,?,.,50µM*
Cc1c(Cl)cccc1NC(CC(=O)c1ccccc1)C(=O)O (configuration not stated),3.5µM*,-13%,4%,?
O=c1ccsc2ccccc12,22%,.,9%,-7%
CN(CC(=O)Nc1ccc(Cl)cc1)S(=O)(=O)c1ccc2c(c1)n(C)c(=O)c(=O)n2C,9%,-21%,10%,9%
CS(=O)(=O)N1CCC2(CCCN(c3ccncc3)C2)CC1,.,-3%,.,-3%
CC[C@@]12CCCN3CCc4c(n(c5ccccc45)C(=O)C1)[C@H]32,.,-8%[21.4 µM],.,-2%
Cn1c(=S)oc2ccccc21,27%[57.1 µM],-5%,4%,-7%
CC(/C=C1\SC(=O)N(CCCC(=O)O)C1=O)=C\c1ccccc1,-3%[11.4 µM],-14%,-8%[11.4 µM],-13%
Cc1ccc(NC(=O)CN(C)Cc2c(O)ccc3ccccc23)cc1,14µM*,-10%,9%,79µM*
COc1ccc(C2CC(=O)N3CN(c4ccc(C)c(Cl)c4)CSC3=C2C#N)cc1OC (configuration not stated),?,?,-1%[57.1 µM],22µM*
Cc1ccc(NC(=O)c2ccc3c(O)c(S(=O)(=O)c4ccccc4)c(=O)[nH]c3c2)cc1Cl,8%,-27%,-3%,10%
C(=Nc1cccnc1)c1ccnc2ccccc12,9%,.,103%,.
O=C(Nc1cccc(Nc2ccccc2)c1)c1cnn2c1NC(=C1CC1)C=C2C(F)F,12%,.,-3%,.
Cc1ccc(S(=O)(=O)Cc2ccc(C(=O)N3CCN(c4cccc(C)c4C)CC3)o2)cc1,-9%[57.1 µM],-28%,-7%[57.1 µM],2%
O=[N+]([O-])c1c(NCCO)cc(N2CCCCC2)c2nonc12,-2%[57.1 µM],1%,-3%[57.1 µM],3%
COC(=O)C1=C[C@@H](C(=O)OC)C2C3=C(C(=O)[C@@]2(CC(C)C)NC(=O)c2ccccc2)[C@H](C)n2c(=O)n(C)c(=O)n2[C@@H]3C1 (some centres not stated),10%,.,2%,10%
CNc1ccc(-c2nc3ccccc3s2)cc1,.,-15%,.,11µM*
CN(C)C(=O)CCSC(SCCC(=O)O)c1cccc(/C=C/c2ccc3ccc(Cl)cc3n2)c1 (configuration not stated),.,?,.,35µM*
CC(OC(=O)c1cccs1)C(=O)NCc1ccco1 (configuration not stated),-9%[57.1 µM],0%,4%[57.1 µM],10%
O=C(C=Cc1ccc2c(c1)OCO2)c1ccccc1,-16%,.,-1%,40µM*
NC(=O)N/N=C/c1c(F)cccc1F,-17%,-6%,-8%,-15%
SMILES,TrxR1 inh,GCN5L2 inh,TrxR1 substrate,VDR inh
CCOc1ccc(CC(=O)C2C(=O)CC(C)(C)CC2=O)cc1OCC,35µM*,-3%,-5%,-24%
O=C1CC(Sc2nnnn2-c2ccccc2)C(=O)N1c1cccc(Cl)c1 (configuration not stated),32µM*,0%,-1%,-5%
CC(C)Oc1cccc(C(=O)NC(=S)Nc2cccnc2)c1,22µM*,-1%,-1%,-22%
Cc1cc2ccc(Cl)nc2nc1C,15%[0.0914 µM],.,12%[0.0914 µM],.
Cc1ccc(OCC(=O)Nc2cc(-c3cccc(C)c3)nn2-c2ccccc2)cc1,29%[57.1 µM],-17%,1%[57.1 µM],15%
Cc1cccc(Nc2n[nH]c(=S)s2)c1C,?,22µM*,2%,-78%

# High-throughput results: PubChem, National Center for Advancing Translational Sciences (NCATS)
